D1 antag – Antagonist of Human D 1 Dopamine Receptor: qHTS. HEK293 TREx D1 cells, calcium flux, dopamine EC80; active compounds read low. activity change, negative = inhibition, % at 10 µM. 360,000 compounds, 3.2% hits. AID 504652, 2011; in the data active = activity change below about -30%; also: % is scaled to controls: 0 for no effect and ±100 for the full control effect
Target sequence (P21728 whole entry, looked up): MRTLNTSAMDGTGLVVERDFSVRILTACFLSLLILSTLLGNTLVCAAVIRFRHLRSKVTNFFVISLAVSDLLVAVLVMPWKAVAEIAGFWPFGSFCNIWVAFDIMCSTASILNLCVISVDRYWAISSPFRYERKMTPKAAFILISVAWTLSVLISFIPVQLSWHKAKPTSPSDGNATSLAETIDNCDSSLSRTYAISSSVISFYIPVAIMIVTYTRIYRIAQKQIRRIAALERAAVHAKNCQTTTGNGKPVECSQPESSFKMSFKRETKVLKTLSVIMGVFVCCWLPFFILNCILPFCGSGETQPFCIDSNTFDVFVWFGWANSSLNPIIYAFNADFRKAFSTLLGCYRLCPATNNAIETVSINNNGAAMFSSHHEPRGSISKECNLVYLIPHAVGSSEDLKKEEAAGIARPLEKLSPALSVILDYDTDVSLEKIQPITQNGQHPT
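Inducible Hek293 Trex D1 cells (tetracycline, overnight, 30 C). Calcium dye 30–90 min RT. Antagonist mode: EC80 dopamine added after 180 s compound read.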
D1 ag – Allosteric Agonists of the Human D1 Dopamine Receptor: qHTS | HEK293 T-REx D1 cells, calcium flux, agonist mode | activation, % at 2 µM | 360,000 compounds, 1% hits | AID 504660, 2011; in the data active = activation above about 30%; also: 0% is about no effect
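Inducible HEK293 T-REx D1 cells, force-coupled to calcium signalling, were plated at 4000 cells/well with tetracycline and held overnight at 30 C. After no-wash calcium dye loading, compound-evoked calcium rise over 180 s flagged agonists.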
DRD3 agonist – qHTS of D3 Dopamine Receptor Agonist: qHTS; AID 652048, 2013; 410,000 compounds, 0.58% hits; max activation, %; D3R DiscoveRx beta-arrestin cells, luminescence, 90 min; in the data active = max activation above about 30%; also: 0% is about no effect
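Cells at 1500/well, incubated overnight, then treated with pinned compounds (dopamine as control) for 90 min at 37 degrees C. DiscoveRx reagent added for 30 - 60 minutes at room temperature; luminescence read.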
D3 antag – qHTS of D3 Dopamine Receptor Antagonist: qHTS. 360,000 compounds, 2.5% hits. max response, negative = inhibition, %. D3R cells, DiscoveRx beta-arrestin luminescence, antagonist mode; active compounds read low. D(3) dopamine receptor (Homo sapiens), P35462; in the data active = max response below about -50%; inconclusive = no clear call, values can overlap the other calls; also: % is scaled to controls: 0 for no effect and ±100 for the full control effect
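Cells expressing the human receptor were seeded at 1500 cells/well, incubated overnight at 37 degrees C in 5% CO2, then exposed to library compounds with dopamine controls for 90 minutes at 37 degrees C before luminescent detection.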
D1 potentiator – Potentiators of Human D1 Dopamine Receptor: qHTS. potentiation, % at 10 µM. HEK293 TREx D1 cells, calcium flux, dopamine EC20 potentiation. AID 504651, 2011. D(1A) dopamine receptor (Homo sapiens), P21728. 360,000 compounds, 0.036% hits; in the data active = potentiation above about 30%; also: 0% is about no effect
* = called active by the depositor; ? = inconclusive; nt = no result given. Rows were chosen to be rich in hits. Some 6.1% of all compounds tested hit in one or more screens of this group.

SMILES | D1 antag | D1 ag | DRD3 agonist | D3 antag | D1 potentiator
CC(=O)c1c(C)[nH]c(C(=O)Nc2ccccc2Cl)c1C | -0.9 | 1.3 | -9.7 | -7.7 | -6.8
CSc1ccc(CN2CCc3c([nH]c4ccccc34)C2)cc1 | 1.9 | 0.0 | -11.5 | ? | -4.7
COc1ccc(/C=C\c2onc(C)c2S(=O)(=O)N2CCC(C(=O)Nc3cccc(C)c3C)CC2)cc1 | 6.2 | -0.3 | 6.1 | nt | 1.3
COC(=O)c1scc(C)c1NC(=O)/C=C/C(=O)O | -47.0* | 2.4 | 5.7 | 7.5 | -4.2
COc1ccc(C2(C)NC(=O)N(CC3CCCCC3)C2=O)cc1 (centres undefined) | -52.2* | 12.0 | -2.3 | 15.8 | -5.0
COc1ccc(-c2ccc(=O)n(CC(=O)Nc3ccc(OC)c(OC)c3)n2)cc1 | -40.2* | 4.6 | -18.7 | nt | -1.4
O=C(NCc1ccc(-c2csnn2)cc1)c1cccs1 | 5.4 | 3.5 | -6.7 | -50.7* | -2.4
O=C(CSc1nc(O)c(C(c2ccccc2)c2ccccc2)c(=O)[nH]1)N1CCOCC1 | -13.3 | 1.6 | -17.7 | -62.3* | -5.0
Cc1ccc(-c2cc(C(=O)NCCc3ccccc3)c3ccccc3n2)cc1C | -30.8* | 1.9 | 7.2 | nt | -2.1
Cc1noc(C)c1NC(=O)Nc1cccc2c1O[C@@H](CN(C)Cc1ccc3c(c1)OCO3)[C@@H](C)CN([C@H](C)CO)C2=O | nt | nt | -1.3 | -14.9 | nt
Cc1sc2ncnc(SCC(=O)N3CCCC(C(F)(F)F)C3)c2c1C (centres undefined) | -38.1* | 0.9 | -9.3 | 13.3 | 6.0
CCc1ccc([C@H]2[C@@H]3C(=O)C[C@@H]4C(=O)NC(=O)[C@@H]4[C@@H]3CN2S(=O)(=O)c2ccc(C)cc2)cc1 | nt | nt | 2.0 | 0.0 | nt
COc1cc2c(cc1OC)C(COc1ccc3c(C)cc(=O)oc3c1)N(C(=O)c1ccccc1C)CC2 (centres undefined) | 0.7 | 2.8 | -4.2 | nt | -0.7
CCOc1ccc(OCc2cccc(C(=O)N3CCCCCC3)c2)cc1 | -20.6 | 10.1 | 1.6 | 8.2 | -6.1
CCOc1ccc(OCC)c(Nc2nc3ccc(C(=O)c4ccccc4)cc3n3cnnc23)c1 | -7.1 | 0.9 | -5.2 | nt | -1.2
CC1(C)Cc2c(sc(NC(=O)c3ccc(C(=O)c4ccccc4)cc3)c2C(N)=O)C(C)(C)N1 | 2.9 | 111.8* | -11.2 | -50.2* | -9.1
Nc1ncnc2c1ccn2[C@H]1CN(Cc2ccc3c(c2)OCO3)C[C@@H](COC(=O)c2ccccc2)O1 | nt | nt | -0.8 | 47.2 | nt
Cc1cc(-c2nn3c(-c4ccccc4)nnc3s2)c2ccccc2n1 | -33.2* | -1.3 | 0.5 | 10.3 | -6.0
CCCN(c1ccc(C(=O)OC)cc1)S(=O)(=O)c1ccccc1 | 9.9 | 0.6 | 6.4 | 5.4 | 3.0
CN(C(=O)CC1C(=O)NCCN1Cc1ccoc1)C1CCOCC1 (centres undefined) | 7.5 | 1.5 | -13.3 | -6.4 | 2.2
CCCC(c1nnnn1C(C)(C)C)N1CCN(c2ccccc2)CC1 (centres undefined) | -9.0 | 5.0 | 4.1 | 3.1 | -1.6
CCOc1ccc(NC(=O)COc2ccc(C(=O)NCC3CCCO3)cc2OC)cc1 (centres undefined) | -37.2* | 1.6 | 0.3 | 10.6 | 12.3
O=C(Nc1ccnn1C1CCN(Cc2ccccc2OCCO)CC1)c1cccc(F)c1 | 6.3 | 2.7 | -3.3 | 2.9 | -1.8
CC1CCc2nc(NC(=O)CN3CCOCC3)sc2C1 (centres undefined) | -34.0* | 0.0 | -1.0 | -7.0 | -6.2
CCOC(=O)c1ccc(NC(=O)COc2ccc(S(=O)(=O)NC(C)CC)cc2)cc1 (centres undefined) | -37.8* | 17.4 | -4.4 | 20.6 | -2.3
SMILES | D1 antag | D1 ag | DRD3 agonist | D3 antag | D1 potentiator
CCCCc1nn2c(=O)cc(COC(=O)c3ccco3)nc2s1 | -5.1 | 0.5 | -4.0 | nt | -4.2
COC(=O)c1ccc(NC(=O)Nc2ccc([N+](=O)[O-])cc2)cc1 | -43.2* | 35.6* | 9.5 | -7.0 | -7.0
CCOc1ccc(NC(=O)c2ccc(NC(=O)c3cn4c5c(c(N6CCN(C)CC6)c(F)cc5c3=O)OCC4C)cc2)cc1 (centres undefined) | 3.0 | 1.2 | 4.0 | 12.1 | -2.9
COc1ccc(C2C=C(c3ccccc3)Nc3nnnn32)cc1 (centres undefined) | -22.9 | 4.8 | -8.5 | -20.5 | -3.0
COC(=O)c1cn(C(=O)c2ccc(OC)c(OC)c2)c2ccccc12 | -46.9* | 3.1 | 0.4 | 15.2 | 0.5
C[C@@H](NCCCn1ccc(NC(=O)OCc2ccccc2)nc1=O)c1cccc2ccccc12 | nt | nt | -59.3 | -10.6 | nt
COc1ccc(N2CCN(C(=O)Cc3coc4ccc(C)cc34)CC2)cc1 | -67.7* | 0.8 | -10.0 | nt | -0.7
O=C(N/N=C(\c1ccccc1)c1ccccn1)c1cccc([N+](=O)[O-])c1 | -26.3 | -0.9 | -11.9 | -73.9* | -2.7
Cc1cccc(-n2ncc3c(Nc4ccc(F)cc4)ncnc32)c1 | -49.1* | 0.1 | -5.2 | 3.3 | -16.6
CCC(C)c1ccc(NC(=S)Nc2ccc(OC)cc2C)cc1 (centres undefined) | 1.0 | 8.6 | 22.5 | -133.2* | -11.7
CCc1ccc(Sc2cc(C(=O)NCCCN3CCCC(C)C3)c3ccccc3n2)cc1 (centres undefined) | -22.0 | 35.7* | -10.5 | nt | 0.5
COc1ccc(CC(C)N2CCN(Cc3ccccc3)CC2)c(OC)c1 (centres undefined) | -11.4 | 2.1 | -39.5 | -84.2* | -9.2
CCOC(=O)c1nnc2cc(-c3ccccc3)nn2c1C | -1.6 | 4.5 | 7.9 | -73.9* | -4.7
CCn1cc(CN2CCCC(C(=O)Nc3cccc(-n4cccn4)c3)C2)c(C)n1 (centres undefined) | -7.5 | 0.6 | -21.1 | -3.7 | 1.3
Nc1ccc2nc3c(=O)n(CCc4ccccc4)c(=O)[nH]c3nc2c1 | -10.1 | 435.2* | 7.0 | 5.3 | 1.9
CCCN(C(=O)Cc1nc(-c2ccc(OC)cc2)no1)c1ccccc1C | -4.3 | 4.0 | -7.0 | nt | 1.6
CCOC(=O)c1ccc(CN(Cc2ccc(C)cc2)S(=O)(=O)c2ccc(F)c(C(=O)Nc3ccc(C)c(F)c3)c2)cc1 | -46.4* | 7.6 | 5.3 | nt | -2.2
CC1CCN(Cc2cnc(Cl)s2)CC1 | 1.4 | 2.1 | 4.3 | -14.6 | -4.9
O=C(NC1CCN(Cc2ccccc2)C1)c1cc(COc2ccc(F)cc2F)on1 (centres undefined) | 2.0 | 11.0 | -11.3 | -19.2 | -3.5
COc1cnc(-c2ccccn2)nc1Oc1ccc(Cl)c2ccccc12 | nt | nt | -6.8 | -93.6* | nt

Screening data: PubChem BioAssay, National Center for Advancing Translational Sciences (NCATS)
